ERK EGF inh: qHTS Assay for Inhibitors of the ERK Signaling Pathway using a Homogeneous Screening Assay; Stimulation with EGF; AID 1454, 2008; hit rate 0.41% among 130,000; HEK293-V1b, EGF-stimulated phospho-ERK AlphaScreen; Potency, µM (top dose mostly 11.5 µM), for inactives: at the top dose activity change, negative = inhibition, hits mostly inhibitors; active means well fitted inhibition curve with a large enough effect;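 further: plate controls were stimulated vehicle wells for no effect and unstimulated vehicle basal for full effect; nearly all actives have a fitted effect of over 55% in size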
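EGF-stimulated (25 nM, 5 min) phospho-ERK in HEK293 cells stably expressing V1b, cells pretreated 30 min with compound at 37C. Homogeneous AlphaScreen read on lysates.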
Numbers without * were called inactive; ! = repeats disagree; [ ] = another dose, or the depositor's remark. Many of the other results were omitted from the sample, so hits are more common in it than they were. Potency means the concentration at half of the fitted maximal effect.

SMILES | ERK EGF inh
CC(C)CN1CCC2(CC1)CCN(C(=O)Oc1ccccc1)CC2 | 4%
O=C1NC(=O)N(CCc2ccc(F)cc2)C(=O)/C1=C\C=C\c1ccccc1 | -9%
c1ccc(CN2CCC3(CCNCC3)CC2)cc1 | -3%
COc1ccc2c(c1OC)C(=O)O[C@H]2[C@H]1c2cc3c(cc2CCN1C)OCO3 | -6%[25.7 µM]
CC1O[C@@H](OC2CC[C@@]3(C=O)C4CC[C@]5(C)C(C6=CC(=O)OC6)CC[C@@]5(O)C4CC[C@]3(O)C2)C(O)C(O)C1O (stereo partly drawn) | 5%
CCCCCCCCCCCCC/C=C/[C@@H](O)[C@@H](N)COP(=O)([O-])OCC[N+](C)(C)C | -16%
CNc1ccc2oc(C[C@H]3O[C@@]4(CC[C@H]3C)O[C@H]([C@H](C)C(=O)c3ccc[nH]3)[C@H](C)C[C@H]4C)nc2c1C(=O)O | 14µM*!
C#C[C@@]1(O)CC[C@@H]2[C@@H]3CCC4=CC(=O)CC[C@@]4(C)[C@H]3CC[C@]21C | 8%[25.7 µM]
CC1(C)C[C@H]2C=C(C=O)[C@]3(C=O)C[C@]3(C)[C@H]2C1 | 10µM*
CCOC(OCC)P(=O)(O)CCCN | -2%
COc1ccc2c(c[n+](C)c3c4cc5c(cc4ccc23)OCO5)c1OC | 13µM*
CC1O[C@@H](O[C@@H]2C(O)C[C@H](O[C@@H]3C(O)C[C@@H](OC4CC[C@@]5(C)C6CC[C@]7(C)C(C8=CC(=O)OC8)CC[C@@]7(O)C6CC[C@@H]5C4)OC3C)OC2C)CC(O)[C@H]1O (stereo partly drawn) | 10%
CCCN1CCCC2Cc3[nH]ncc3CC21 (stereo not drawn) | 5%
Oc1ccc2c3c1O[C@H]1c4c(c5ccccc5n4Cc4ccccc4)C[C@]4(O)[C@H](C2)N(CC2CC2)CC[C@@]314 | 5%
CCCCCCCCCCCCCCC[C@@H](O)[C@@H](N)COP(=O)(O)O | -17%
NC(N)=NCCCCCCCCCCN=C(N)N | -3%
c1ccc(N2CC[C@@]3(CCCNC3)C2)cc1 | 8%
C=C1C(=O)O[C@@H]2C[C@@H](C)[C@@H]3C=CC(=O)[C@@]3(C)[C@@H](OC(=O)CC(=O)O[C@H]3[C@@H]4C(=C)C(=O)O[C@@H]4C[C@@H](C)[C@@H]4C=CC(=O)[C@]43C)[C@H]12 | 4.5µM*
CC(=O)Oc1ccc(Cl)c2cccnc12 | -1%
Clc1ccc(COC(Cn2ccnc2)c2ccc(Cl)cc2Cl)cc1 (stereo not drawn) | 28µM*
O=C1CC2OCC=C3CN4CC[C@@]56c7ccccc7N1C5C2C3CC46 (stereo partly drawn) | 19%
CCCC/C=C/[C@@H](NP(=O)(c1ccccc1)c1ccccc1)c1ccccc1OC | 8%
c1ccc(N2CCC3(CCNCC3)CC2)nc1 | -13%
CC[C@@H]1CN2CCc3cc(OC)c(OC)cc3[C@H]2C[C@@H]1C[C@H]1NCCc2cc(OC)c(OC)cc21 | -15%[25.7 µM]
C/C=C1/CN2CC[C@]34C(=C(C=O)[C@H]1C[C@@H]23)Nc1ccccc14 | -18%
SMILES | ERK EGF inh
C=C(C=O)C[C@@H]1C[C@H](O)C2OC3C[C@]4(C)OC5/C=C\CC6OC7C(CC=CCC6OC5CCCC4OC3CC2O1)OC1CC2OC3CC(=O)OC3C[C@@H](C)C[C@@]2(C)OC1C[C@@H]7C (stereo partly drawn) | 4µM*
O=C(Oc1ccccc1)N1CCC2(CCCN(Cc3nccs3)C2)CC1 | 19%
Cc1nn(Cc2ccccc2)c(C)c1C=C1C(=O)NC(=S)NC1=O | 5%
CC[C@@H]1CN2CCc3cc(OC)c(OC)cc3[C@@H]2C[C@@H]1C[C@H]1NCCc2cc(OC)c(OC)cc21 | -7%
N#Cc1cccc(NC(=O)N2CC3(CCN(C(=O)Oc4ccccc4)CC3)C2)c1 | -3%
O=c1c2ccccc2nc(-c2ccccc2)n1-c1ccccc1 | -8%[57.5 µM]
Cc1ccc(NC(=O)c2snnc2C)cc1Cl | -40%
C[C@H](N)Cc1c[nH]c2ccc(OCc3cccs3)cc12 | -2%
O[N+]1=CC=CCC1=S.On1ccccc1=S.[Zn] | 20µM*
CC(C)(O)C1C2OC(=O)C1[C@]1(O)C[C@H]3O[C@]34C(=O)O[C@H]2[C@]14C (stereo partly drawn) (tested in a mixture with another compound) | 18%
CN1CCN(c2ccc([N+](=O)[O-])c3no[n+]([O-])c23)CC1 | 10µM*
C[C@H](N)Cc1cnc[nH]1 | 0%
CC1Oc2cc3c(-c4c(O)cc(O)c5c(O)c6c(cc45)OC(C)C(C)C6=O)c(O)cc(O)c3c(O)c2C(=O)C1C (stereo not drawn) | 16µM*
CN(C)c1ccc(/C=C2\C(=O)NC(=O)N(Cc3ccc(F)cc3)C2=O)cc1 | 5%[57.5 µM]
O=c1[nH]c(O)c(/C=C2/C=CC(c3cc(Cl)ccc3Cl)=N2)c(=O)[nH]1 | 28µM*
C=C(CC1CC(O)[C@]2(C)OC3CC4OC5C[C@]6(C)O[C@]7(C)CCC8OC9C[C@]%10(C)OC%11C(C)=CC(=O)OC%11CC%10OC9C[C@@H](C)C8OC7CC6O[C@]5(C)C/C=C\C4OC3CC2O1)C(=O)O (stereo partly drawn) | -12%[57.5 µM]
Cc1ncc(CN2CC=C(c3ccccc3)CC2)c(N)n1 | 6%
CC(=O)OC1CCC23C(=O)OC45CCC(C6=CC(=O)OC6)C4(C)CCC2C5CCC3(O)C1 (stereo not drawn) | 12%
O=C1Nc2cc(Cl)c(Cl)cc2N2CCNC[C@H]12 | 8%
CC(=O)Oc1c2c(c(CC=C(C)C)c3c1C(=O)C1=CC4CC5C(C)(C)OC(C/C=C(\C)C(=O)O)(C4=O)[C@]15O3)OC(C)(CCC=C(C)C)C=C2 (stereo partly drawn) | 13µM*
CCC(C)C(=O)OC1C[C@@]2(C)C(c3ccoc3)OC(=O)CC23OC2(C)OC34C(OC(=O)C(C)C)[C@]3(O)C(OC(=O)C5(C)OC5C)[C@]5(C)CC3(O)[C@](C)(C5CC(=O)OC)C14O2 (stereo partly drawn) | 24%
O=c1[nH]c2ccccc2n1C1CCN(CCCC(c2ccc(F)cc2)c2ccc(F)cc2)CC1 | 25µM*!
CCNC(=O)[C@H]1O[C@@H](n2cnc3c(N)ncnc32)[C@H](O)[C@@H]1O | 8.9µM*
Clc1ccc(CS[C@@H](Cn2ccnc2)c2ccc(Cl)cc2Cl)cc1 | 2%[25.7 µM]
CN1CCCC2(CCN(C(=O)Oc3ccccc3)CC2)C1 | -5%
SMILES | ERK EGF inh
C[C@@H]1O[C@@H](O[C@H]2C[C@@H](O)[C@]3(CO)[C@H]4[C@H](O)C[C@]5(C)[C@@H]([C@@H]6COC(=O)C6)CC[C@]5(O)[C@@H]4CC[C@]3(O)C2)[C@H](O)[C@H](O)[C@H]1O | 12%
CC1(C)N(O)C(c2ccc(C(=O)O)cc2)=[N+]([O-])C1(C)C | -13%
CN1CCN(c2ccc(S(=O)(=O)C(F)(F)F)cc2[N+](=O)[O-])CC1 | -6%
COc1ccc(OC)c([C@H](O)[C@H](C)N)c1 | 3%[25.7 µM]
CCC1C2CC3C4N(C)c5ccccc5[C@]45CC(C2C5O)N3C1O (stereo partly drawn) | 21%
CC[C@H](CO)NC(=O)[C@H]1C=C2c3cccc4[nH]cc(c34)C[C@@H]2N(C)C1 | 5%[25.7 µM]

Compound activity (PubChem BioAssay)
